We go through 8 sequences from paper PMC8384837, “Expanding the binding specificity for RNA recognition by a PUF domain”.

Test in all cases: yeast three-hybrid, YBZ-1, SC-Leu-His + 0.5 mM 3-AT, 4 days
What all share (details): tags: N-Gal4 AD-HA kept; label: inside an RPR1-promoter hybrid RNA with tandem MS2 sites; ssRNA

One test deals with PUM1 PUF domain R4-DYV (Homo sapiens, UniProt Q14671 828-1176, N971D;H972Y;Q975V). The procedure, abridged:
(§1)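 Sequencing with Illumina followed PCR amplification of the repeat regions from transformants grown four days on SC-Leu (input) or SC-Leu-His + 0.5 mM 3-AT (selection). The transformants were strain YBZ-1 with a LexA–MS2 coat fusion and a HIS3 reporter, carrying Pumilio-1 PUF domain libraries and matching RNA elements. The interaction score is the log change in variant frequency from input to selection, computed in log2 with a pseudocount of 1 for absent variants.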

For another test, the target named is PUM1 PUF domain R4-PFD (Homo sapiens, UniProt Q14671 828-1176, N971P;H972F;Q975D). The procedure, abridged:
as §1

In the next test the target is PUM1 PUF domain R8-KYC (Homo sapiens, UniProt Q14671 828-1176, N1122K;Q1126C). The procedure, abridged:
as §1

The next test deals with PUM1 PUF domain R5-RFG (Homo sapiens, UniProt Q14671 828-1176, C1007R;R1008F;Q1011G). An outline of the steps: as §1
Sequence of PUM1 PUF domain R5-RFG (Q14671 828-1176 C1007R/R1008F/Q1011G): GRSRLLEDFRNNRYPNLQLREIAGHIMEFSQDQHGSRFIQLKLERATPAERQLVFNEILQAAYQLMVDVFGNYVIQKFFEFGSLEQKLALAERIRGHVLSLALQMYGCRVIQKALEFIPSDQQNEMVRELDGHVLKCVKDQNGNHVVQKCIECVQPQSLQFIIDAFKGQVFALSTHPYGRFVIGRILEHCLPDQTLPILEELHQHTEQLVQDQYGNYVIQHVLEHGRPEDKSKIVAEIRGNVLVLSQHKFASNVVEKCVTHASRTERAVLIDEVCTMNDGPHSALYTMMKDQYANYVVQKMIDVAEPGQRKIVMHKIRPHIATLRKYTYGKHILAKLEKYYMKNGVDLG
A further test concerns the target PUM1 PUF domain R3-ARG (Homo sapiens, UniProt Q14671 828-1176, C935A;Q939G). The procedure, abridged:
as §1

Another test deals with PUM1 PUF domain R5-RFA (Homo sapiens, UniProt Q14671 828-1176, C1007R;R1008F;Q1011A). An outline of the steps: as §1
Sequence of PUM1 PUF domain R5-RFA (Q14671 828-1176 C1007R/R1008F/Q1011A): as the sequence (Q14671 828-1176 C1007R/R1008F/Q1011G) above, with G184A counted along it
Another test addresses PUM1 PUF domain R8-PWS (Homo sapiens, UniProt Q14671 828-1176, N1122P;Y1123W;Q1126S). The procedure, abridged: as §1
For a further test, the target named is PUM1 PUF domain R8-KYQ (Homo sapiens, UniProt Q14671 828-1176, N1122K). The procedure, abridged: as §1
Sequence of PUM1 PUF domain R8-KYQ (Q14671 828-1176 N1122K): as the sequence (Q14671 828-1176 C1007R/R1008F/Q1011G) above, with R180C, F181R, G184Q, N295K counted along it
In another test the target is PUM1 PUF domain R3-KHV (Homo sapiens, UniProt Q14671 828-1176, C935K;R936H;Q939V). An outline of the steps: as §1
Sequence of PUM1 PUF domain R3-KHV (Q14671 828-1176 C935K/R936H/Q939V): as the sequence (Q14671 828-1176 C1007R/R1008F/Q1011G) above, with C108K, R109H, Q112V, R180C, F181R, G184Q counted along it
Another test deals with PUM1 PUF domain R5-QKN (Homo sapiens, UniProt Q14671 828-1176, C1007Q;R1008K;Q1011N). An outline of the steps: as §1
Sequence of PUM1 PUF domain R5-QKN (Q14671 828-1176 C1007Q/R1008K/Q1011N): as the sequence (Q14671 828-1176 C1007R/R1008F/Q1011G) above, with R180Q, F181K, G184N counted along it

Sequence of PUM1 PUF domain R4-DYV (Q14671 828-1176 N971D/H972Y/Q975V): as the sequence (Q14671 828-1176 C1007R/R1008F/Q1011G) above, with N144D, H145Y, Q148V, R180C, F181R, G184Q counted along it
Sequence of PUM1 PUF domain R4-PFD (Q14671 828-1176 N971P/H972F/Q975D): as the sequence (Q14671 828-1176 C1007R/R1008F/Q1011G) above, with N144P, H145F, Q148D, R180C, F181R, G184Q counted along it
Sequence of PUM1 PUF domain R8-KYC (Q14671 828-1176 N1122K/Q1126C): as the sequence (Q14671 828-1176 C1007R/R1008F/Q1011G) above, with R180C, F181R, G184Q, N295K, Q299C counted along it
Sequence of PUM1 PUF domain R3-ARG (Q14671 828-1176 C935A/Q939G): as the sequence (Q14671 828-1176 C1007R/R1008F/Q1011G) above, with C108A, Q112G, R180C, F181R, G184Q counted along it
Sequence of PUM1 PUF domain R8-PWS (Q14671 828-1176 N1122P/Y1123W/Q1126S): as the sequence (Q14671 828-1176 C1007R/R1008F/Q1011G) above, with R180C, F181R, G184Q, N295P, Y296W, Q299S counted along it

For “GGCUAGAACUAGUGGAUCCCCCGGCGCCCGGCGGCUCGAGCCCGGGUAAGUGUACAUAGUCUGCAUGCCGCCGGGCGCCAUGCCUGCAGGUCGACUCUAGAAAACAUG”, the binding signal in the test with PUM1 PUF domain R4-DYV was 6.74 log2 enrichment (interaction score); with PUM1 PUF domain R4-PFD, 1.86 log2 enrichment (interaction score).

As to “GGCUAGAACUAGUGGAUCCCCCGGCGCCCGGCGGCUCGAGCCCGGGUAAGCGUAAAUAGUCUGCAUGCCGCCGGGCGCCAUGCCUGCAGGUCGACUCUAGAAAACAUG”, in the test with PUM1 PUF domain R8-KYC, the binding signal was 6.06 log2 enrichment (interaction score).

“GGCUAGAACUAGUGGAUCCCCCGGCGCCCGGCGGCUCGAGCCCGGGUAAGUGUGAAUAGUCUGCAUGCCGCCGGGCGCCAUGCCUGCAGGUCGACUCUAGAAAACAUG”: the binding signal with PUM1 PUF domain R5-RFG is 2.66 log2 enrichment (interaction score).

For “GGCUAGAACUAGUGGAUCCCCCGGCGCCCGGCGGCUCGAGCCCGGGUAAGUGUAAAUAGUCUGCAUGCCGCCGGGCGCCAUGCCUGCAGGUCGACUCUAGAAAACAUG”, the binding signal in the test with PUM1 PUF domain R3-ARG is 3.94 log2 enrichment (interaction score); in the test with PUM1 PUF domain R4-DYV, 5.94 log2 enrichment (interaction score); in the test with PUM1 PUF domain R5-RFA it was 2.39 log2 enrichment (interaction score); with PUM1 PUF domain R8-KYC it was 2.79 log2 enrichment (interaction score); with PUM1 PUF domain R4-PFD it was 3.55 log2 enrichment (interaction score); in the test with PUM1 PUF domain R8-PWS, 2.42 log2 enrichment (interaction score). The binding signal is 5.9 log2 enrichment (interaction score) with PUM1 PUF domain R8-KYQ and 3.09 log2 enrichment (interaction score) with PUM1 PUF domain R5-RFG.

Regarding “GGCUAGAACUAGUGGAUCCCCCGGCGCCCGGCGGCUCGAGCCCGGGUAAGUGUAAUUAGUCUGCAUGCCGCCGGGCGCCAUGCCUGCAGGUCGACUCUAGAAAACAUG”, the binding signal with PUM1 PUF domain R3-KHV is 2.96 log2 enrichment (interaction score); with PUM1 PUF domain R3-ARG it was 0.5 log2 enrichment (interaction score).

As for “GGCUAGAACUAGUGGAUCCCCCGGCGCCCGGCGGCUCGAGCCCGGGUAAGUGUCAAUAGUCUGCAUGCCGCCGGGCGCCAUGCCUGCAGGUCGACUCUAGAAAACAUG”, the binding signal with PUM1 PUF domain R5-QKN is 2.32 log2 enrichment (interaction score); with PUM1 PUF domain R5-RFA it was 5.36 log2 enrichment (interaction score); with PUM1 PUF domain R5-RFG, 5.07 log2 enrichment (interaction score).

Consider “GGCUAGAACUAGUGGAUCCCCCGGCGCCCGGCGGCUCGAGCCCGGGUAAGUGUAUAUAGUCUGCAUGCCGCCGGGCGCCAUGCCUGCAGGUCGACUCUAGAAAACAUG”, for which the figures for the binding signal in the test with PUM1 PUF domain R4-DYV and with PUM1 PUF domain R4-PFD were 6.86 log2 enrichment (interaction score) and 5.34 log2 enrichment (interaction score), respectively.

Consider “GGCUAGAACUAGUGGAUCCCCCGGCGCCCGGCGGCUCGAGCCCGGGUAAGUGUUAAUAGUCUGCAUGCCGCCGGGCGCCAUGCCUGCAGGUCGACUCUAGAAAACAUG”, for which the binding signal was 4.55 log2 enrichment (interaction score) in the test with PUM1 PUF domain R5-RFA and 5.49 log2 enrichment (interaction score) with PUM1 PUF domain R5-RFG.
